PubChem BioAssay (NCATS)
Inconclusive results are not listed. Where a call stands in place of a potency, no number is given. The source made the active and inactive calls. Calls come from the whole dose curve; as a rule, active = well fitted cell-killing curve with a large enough effect; inconclusive = small, poorly fitted or top-dose-only effect; inactive = flat fitted curve, though single readings scatter.

assay: Cell Viability - LYMP2-021 (AID 974); conditions: LYMP2-021 lymphoblastoid cells viability; series mostly up to 92.2 µM;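 note: compound exposure lasts 24 hours at 37 °C; nearly all actives have a fitted effect of over 55% in size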
Source text: NIH Chemical Genomics Center [NCGC]
NIH Molecular Libraries Screening Centers Network [MLSCN]
National Institutes of Environmental Health Sciences [NIEHS]
National Toxicology Program [NTP]
We have developed a 1536-well cell-based assay for quantitative high throughput screening (qHTS) against a number of cell lines to determine in vitro cytotoxicity of small molecules. This particular assay uses a human lymphoblastoid cell line (LYMP2-021) purchased from Coriell Institute for Medical Research.
NCGC Assay Protocol Summary:
The CellTiter-Glo luminescent cell viability assay (Promega) is a homogeneous method to measure the number of viable cells in culture. The end point readout of this assay is based on quantitation of intracellular ATP, an indicator of metabolic activity, using the luciferase reaction. Luciferase catalyzes the oxidation of beetle Luciferin to oxyluciferin and light in the presence of ATP. The luminescent signal is proportional to amount of ATP present.
Using the CellTiter-Glo luminescent cell viability assay, the amount of cellular ATP was measured in the lymphoblastoid cell line with complete culture medium following compound treatment for 24 hours. The assay was performed in opaque white Kalypsys 1536-well plates. In the screen, tetraoctylammonium bromide was used as positive control. Library compounds were measured for their ability to cause acute toxicity in the cell line, as reflected by a decrease in intracellular ATP levels, in a concentration-dependent manner. […] AC50 values were determined from concentration-response data modeled with the standard Hill equation.
qHTS protocol for CellTiter Glo lymphoblastoid cellular assay
[Step] [Parameter] [Value] [Description]
1. Reagent; 5 uL; 2500 lymphoblastoid cells/well
2. Time; 5 hr; 37 C incubation
4. Controls; 23 nL; Tetraoctylammonium bromide 6.4pM to 92 uM
5. Time; 24 hr; 37 C incubation
6. Reagent; 5 uL; CellTiter Glo reagent
7. Time; 30 min; Room Temperature
8. Detection; Luminescence; Viewlux plate reader
Keywords: cell viability, cytotoxicity, lymphoblastoid cell line, luminescence, NTPHTS, NTPHTS_NCGC, NIEHS, DSSTox, MLSMR, MLSCN, NIH Roadmap, qHTS, NCGC
Potency is the fitted concentration of half-maximal effect.

SMILES	Potency
Nc1cc(Cl)c([N+](=O)[O-])cc1O	inactive
Nc1nc(-c2ccccc2)cs1	inactive
CCCCCCO	inactive
CCCCOCCOCCOCCCC	inactive
Cc1cccc(C(=O)O)c1[N+](=O)[O-]	inactive
Nc1cccc(N)c1	inactive
O=C(O)/C=C/C(=O)O	inactive
CCN(C(=O)N(CC)c1ccccc1)c1ccccc1	inactive
C=CCn1c(=O)n(CC=C)c(=O)n(CC=C)c1=O	inactive
N#Cc1ccccc1	inactive
OC1CCCC1	inactive
CC(C)(C)OCC1CO1 (stereo not given)	inactive
CCCCC/C=C/C=C/C=O	39.8 µM (active)
Cc1cscn1	inactive
COC(=O)CS	inactive
Cc1ccc(C#N)cc1	inactive
O=C(O)c1ccccc1C(=O)O	inactive
CC(C)=C1CCC(C)CC1=O (stereo not given)	inactive
BrC(Br)C(Br)Br	inactive
Nc1nc2ccccc2[nH]1	inactive

SMILES	Potency
CCC(C)(C)C(=O)O	inactive
Cc1ccco1	inactive
C=CC(=O)OCCCC	inactive
O=C1OC(=O)c2c(Cl)c(Cl)c(Cl)c(Cl)c21	inactive
Cc1cccc(C)c1O	inactive
CCCCN(CCO)CCCC	inactive
O=C1CCCCC1	inactive
CC(=O)OCCC(C)C	inactive
O=C1CCC(=O)O1	inactive
CC(C)CO	inactive
Cc1ccccc1C(=O)O	inactive
COc1ccccc1[N+](=O)[O-]	inactive
NC(=O)c1ccccc1[N+](=O)[O-]	inactive
C=Cc1ccccc1C=C	inactive
Cc1cc(C)cc([N+](=O)[O-])c1	inactive
Fc1ccccc1	inactive
CC(=O)c1ccccc1[N+](=O)[O-]	inactive
Cc1c(N)cccc1[N+](=O)[O-]	inactive
CCCCC(CC)C(=O)O (stereo not given)	inactive
O=C(O)CCSSCCC(=O)O	inactive
